Assay results from PubChem BioAssay (NCATS).
Records with an inconclusive call do not appear. Calls of active or inactive are those of the source. Calls follow the shape of the dose curve; as a rule, active = well fitted curve in the direction sought with a large enough effect; inconclusive = small, poorly fitted or top-dose-only effect, or another doubt; inactive = no such curve, though single readings can be large; an effect the other way counts as inactive or inconclusive.

How the values were obtained:
[1] = S16 Schwann cell PMP22 intronic element firefly luciferase assay (AID 624032); also: nearly all actives have a fitted effect of over 30% in size
Summary of the method: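 Rat S16 Schwann cells stably carrying a PMP22 intronic element-driven Fluc reporter were seeded overnight, then exposed to compounds for 24 h at 37 °C. Luminescence was normalized to PTC124 (positive control) and DMSO (0% activity).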

7G8 = assay: qHTS profiling for inhibitors of Plasmodium falciparum proliferation (AID 504749); also: nearly all actives have a fitted effect of over 60% in size; details: P. falciparum in erythrocytes, SYBR Green DNA, 72 h; series mostly up to 28.7 µM
Summary of the method: (§1)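 P. falciparum-infected erythrocytes (0.3% parasitemia, 2.5% hematocrit final) were exposed to compounds for 72 h at 37 C in 5% CO2, then lysed with SYBR Green buffer overnight at room temperature; parasite DNA fluorescence was normalized to artemisinin and DMSO controls.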

ATS95 = assay: as above; details: P. falciparum in erythrocytes, SYBR Green DNA, 72 h; series mostly up to 28.7 µM
Summary of the method: as §1

CP203 = assay: as above; details: P. falciparum in erythrocytes, SYBR Green DNA, 72 h; series mostly up to 28.7 µM
Summary of the method: as §1

CP215 = assay: as above; details: P. falciparum in erythrocytes, SYBR Green DNA, 72 h; series mostly up to 28.7 µM
Summary of the method: as §1

CP247 = assay: as above; details: P. falciparum in erythrocytes, SYBR Green DNA, 72 h; series mostly up to 28.7 µM
Summary of the method: as §1

CP266 = assay: as above; details: P. falciparum in erythrocytes, SYBR Green DNA, 72 h; series mostly up to 28.7 µM
Summary of the method: as §1

CP268 = assay: as above; details: P. falciparum in erythrocytes, SYBR Green DNA, 72 h; series mostly up to 28.7 µM
Summary of the method: as §1

CP291 = assay: as above; details: P. falciparum in erythrocytes, SYBR Green DNA, 72 h; series mostly up to 28.7 µM
Summary of the method: as §1

CP297 = assay: as above; details: P. falciparum in erythrocytes, SYBR Green DNA, 72 h; series mostly up to 28.7 µM
Summary of the method: as §1

CP325 = assay: as above; details: P. falciparum in erythrocytes, SYBR Green DNA, 72 h; series mostly up to 28.7 µM
Summary of the method: as §1

CP335 = assay: as above; details: P. falciparum in erythrocytes, SYBR Green DNA, 72 h; series mostly up to 28.7 µM
Summary of the method: as §1

DIV14 = assay: as above; details: P. falciparum in erythrocytes, SYBR Green DNA, 72 h; series mostly up to 28.7 µM
Summary of the method: as §1

DIV17 = assay: as above; details: P. falciparum in erythrocytes, SYBR Green DNA, 72 h; series mostly up to 28.7 µM
Summary of the method: as §1

GB4 = assay: as above; details: P. falciparum in erythrocytes, SYBR Green DNA, 72 h; series mostly up to 28.7 µM
Summary of the method: as §1

ICS = assay: as above; details: P. falciparum in erythrocytes, SYBR Green DNA, 72 h; series mostly up to 28.7 µM
Summary of the method: as §1

P93_24 = assay: as above; details: P. falciparum in erythrocytes, SYBR Green DNA, 72 h; series mostly up to 28.7 µM
Summary of the method: as §1

PC26 = assay: as above; details: P. falciparum in erythrocytes, SYBR Green DNA, 72 h; series mostly up to 28.7 µM
Summary of the method: as §1

PC49 = assay: as above; details: P. falciparum in erythrocytes, SYBR Green DNA, 72 h; series mostly up to 28.7 µM
Summary of the method: as §1

CP260 = assay: as above; details: P. falciparum in erythrocytes, SYBR Green DNA, 72 h; series mostly up to 28.7 µM
Summary of the method: as §1

Measured: Potency
Potency is read from the fitted curve at half-maximal effect.

CC(=O)N1CC(O)CC1C(=O)O (centres undefined)
inactive: [1] | 7G8 | ATS95 | CP203 | CP215 | CP247 | CP266 | CP268 | CP291 | CP297 | CP325 | CP335 | DIV14 | DIV17 | GB4 | ICS | P93_24 | PC26 | PC49

Nc1nc(F)nc2c1ncn2[C@@H]1O[C@H](CO)[C@@H](O)[C@H]1O
inactive: [1] | 7G8 | ATS95 | CP203 | CP215 | CP247 | CP260 | CP266 | CP268 | CP291 | CP297 | CP325 | CP335 | DIV14 | DIV17 | GB4 | ICS | P93_24 | PC26 | PC49

CCCC(=O)Nc1c(I)cc(I)c(C[C@H](CC)C(=O)O)c1I
inactive: [1] | 7G8 | ATS95 | CP203 | CP215 | CP247 | CP266 | CP268 | CP291 | CP297 | CP325 | CP335 | DIV17 | GB4 | ICS | P93_24 | PC26 | PC49

C=C[C@@]1(C)C[C@H](OC(=O)CSC(C)(C)CNC(=O)[C@@H](N)C(C)C)[C@@]2(C)C(C)CC[C@@]3(CCC(=O)[C@@H]32)[C@H](C)[C@H]1O (some centres undefined)
active: [1] 0.361 µM | 7G8 2.51 µM | ATS95 5.01 µM | CP203 1.07 µM | CP215 1.69 µM | CP247 4.47 µM | CP260 3.98 µM | CP268 3.01 µM | CP291 1.69 µM | CP297 2.39 µM | CP325 0.213 µM | CP335 1.2 µM | DIV14 6.01 µM | DIV17 7.57 µM | GB4 3.79 µM | ICS 2.82 µM | P93_24 0.501 µM | PC26 6.01 µM

CN[C@H](C)CCC=C(C)C
active: 7G8 0.0501 µM | ATS95 0.355 µM | CP203 0.601 µM | CP215 0.601 µM | CP247 0.398 µM | CP260 0.224 µM | CP266 0.536 µM | CP268 1.51 µM | CP291 0.953 µM | CP297 0.601 µM | CP325 0.757 µM | CP335 0.239 µM | DIV14 0.151 µM | DIV17 0.19 µM | GB4 0.135 µM | ICS 0.0447 µM | P93_24 0.251 µM | PC26 0.19 µM | PC49 0.282 µM
inactive: [1]

CC1C(=O)C(=O)C=CN1C (centres undefined)
inactive: [1] | 7G8 | ATS95 | CP203 | CP215 | CP247 | CP266 | CP268 | CP291 | CP297 | CP325 | CP335 | DIV14 | DIV17 | GB4 | ICS | P93_24 | PC26 | PC49

COc1ccc2cc1Oc1cc3c(cc1OC)CC[N+](C)(C)C3Cc1ccc(cc1)Oc1c(OC)c(OC)cc3c1C(C2)[N+](C)(C)CC3 (centres undefined)
inactive: [1] | 7G8 | ATS95 | CP203 | CP215 | CP260 | CP268 | CP291 | CP297 | CP325 | CP335 | DIV14 | DIV17 | GB4 | ICS | P93_24 | PC26 | PC49

Nc1nc(/C(=C/CC(=O)O)C(=O)NC2C(=O)N3C(C(=O)O)=CCSC23)cs1 (centres undefined)
inactive: [1] | 7G8 | ATS95 | CP215 | CP247 | CP260 | CP266 | CP268 | CP291 | CP297 | CP325 | CP335 | DIV14 | DIV17 | GB4 | ICS | P93_24 | PC26 | PC49

NC(=O)OC[C@@H]1[C@H](NC(=O)/C(=N/OCC(=O)O)c2csc(N)n2)C(=O)N1S(=O)(=O)O
inactive: [1] | 7G8 | ATS95 | CP203 | CP215 | CP247 | CP260 | CP266 | CP291 | CP297 | CP325 | CP335 | DIV14 | GB4 | ICS | P93_24 | PC26 | PC49

CC[C@@]1(O)CC2CN(CCc3c([nH]c4ccccc34)[C@](C(=O)OC)(c3cc4c(cc3OC)N(C)C3[C@@](O)(C(=O)OC)C(OC(C)=O)[C@]5(CC)C=CCN6CC[C@@]43C65)C2)C1 (some centres undefined)
active: [1] 0.51 µM | 7G8 2.82 µM | ATS95 3.55 µM | CP203 3.01 µM | CP215 3.38 µM | CP247 1.12 µM | CP260 0.794 µM | CP297 2.39 µM | CP335 1.9 µM | DIV14 4.26 µM | DIV17 4.78 µM | GB4 2.13 µM | ICS 0.708 µM | P93_24 3.16 µM

CN(C)CC/C=C1\c2ccccc2COc2ccc(CC(=O)O)cc21
inactive: [1] | 7G8 | ATS95 | CP203 | CP215 | CP247 | CP260 | CP266 | CP268 | CP291 | CP297 | CP325 | DIV14 | DIV17 | GB4 | ICS | P93_24 | PC49

CNC1C(O)C(OC2C(NC(=O)C(O)CN)CC(N)C(OC3OC(CN)C(O)C(O)C3O)C2O)OCC1(C)O (centres undefined)
inactive: [1] | 7G8 | ATS95 | CP203 | CP215 | CP247 | CP260 | CP266 | CP268 | CP291 | CP297 | CP325 | DIV14 | DIV17 | GB4 | P93_24 | PC26 | PC49
